Test results published in PubChem BioAssay (Tox21).
Values joined by “and” are separate entries in the source; they are usually repeats but may differ in a detail not shown here. Equal values may be shown once. Records with an inconclusive call do not appear. More than one record can exist for a structure, and the calls need not agree. Active and inactive are the calls of the source. Unless noted, calls come from the whole dose curve; as a rule, active = well fitted curve in the direction sought with a large enough effect in the repeat runs; inconclusive = weak or mixed curves; inactive = no such curve, though single readings can be large; an effect the other way counts as inactive or inconclusive.

Assays:
[1] = biological target: Retinoic acid receptor RXR-alpha (Homo sapiens) (UniProt P19793); assay: qHTS assay to identify small molecule agonists of the RXR signaling pathway (AID 1159527; calls by dose curve; note: nearly all actives have a fitted effect of over 35% in size; note: potency is the fitted concentration of half-maximal effect)
Outline: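 Reporter activation is measured as beta-lactamase activity via FRET substrate cleavage (emission 460/530 nm) in HEK 293T cells expressing an RXR-alpha-driven bla construct, following 16 hr compound exposure at 37 C.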

[2] = qHTS assay to identify small molecule agonists of the RXR signaling pathway - cell viability counter screen (AID 1159529); note: nearly all actives have a fitted effect of over 50% in size; note: potency is the fitted concentration of half-maximal effect; for activity change, negative = cytotoxicity: series mostly up to about 77 µM
Outline: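 Tox21 10K compounds were tested for cytotoxicity against GeneBLAzer RXR-alpha HEK 293T cells grown in 2% charcoal-stripped FBS. Exposure lasted 16 hr at 37 C, 5% CO2; viability read by CellTiter-Glo luminescence.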

[3] = qHTS assay to identify small molecule antagonists of the retinoid acid receptor (RAR) signaling pathway - cell viability counter screen (AID 1159551); note: nearly all actives have a fitted effect of over 35% in size
Outline: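 Cytotoxicity counter screen in C3RL4 cells: 6 h compound exposure with 1 uM retinol (final), viability from cellular ATP by luminescence.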

[4] = qHTS assay to identify small molecule antagonists of the retinoic acid receptor (RAR) signaling pathway (AID 1159552; note: nearly all actives have a fitted effect of over 50% in size; note: potency is the fitted concentration of half-maximal effect)
Outline: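 Overnight-plated C3RL4 reporter cells get compound, then retinol to 1 uM final; plates sit 6 hr at 37 C, 5% CO2. A luciferase reagent is added and light output recorded after 30 min at room temperature.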

[5] = qHTS assay to identify small molecule agonists of the retinoic acid receptor (RAR) signaling pathway (AID 1159553); note: potency is the fitted concentration of half-maximal effect
Outline: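 Agonist activity was scored in C3RL4 cells bearing a retinoic acid response element luciferase construct. Cells were treated with compounds for 6 hr at 37 C, and luciferase signal was measured as luminescence.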

[6] = qHTS assay to identify small molecule antagonists of the estrogen related receptor (ERR) signaling pathway from Tox21 library - cell viability counter screen (AID 1224834); note: nearly all actives have a fitted effect of over 30% in size; note: potency is the fitted concentration of half-maximal effect
Outline: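 Cytotoxicity of test substances is gauged in the same ERR cells used for the antagonist screen, after 17.5 h of compound treatment at 37 C, by CellTiter-Fluor fluorescence measured after 30 min.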

[7] = biological target: Luciferin 4-monooxygenase (Photinus pyralis) (UniProt P08659); assay: qHTS assay to identify small molecule inhibitors of firefly luciferase (AID 1224835); note: nearly all actives have a fitted effect of over 25% in size; note: potency is the fitted concentration of half-maximal effect
Outline: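 Quantitative HTS format; KM concentrations of both substrates. Purified P. pyralis FLuc activity quantified from luminescence images.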

[8] = qHTS assay to identify small molecule agonists of the constitutive androstane receptor (CAR) signaling pathway - cell viability counter screen (AID 1224836); note: series mostly up to about 92 µM; nearly all actives have a fitted effect of over 45% in size
Outline: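 Fluorescence from CellTiter-Fluor indicates live cells after 23 h exposure. The human hepatoma line expresses hCAR and a CYP2B6-2.2kb reporter. Incubation medium contains 0.75 uM PK11195 (final).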

[9] = qHTS assay to identify small molecule antagonists of the constitutive androstane receptor (CAR) signaling pathway - cell viability counter screen (AID 1224837); note: series mostly up to about 92 µM; nearly all actives have a fitted effect of over 45% in size
Outline: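 Multiplexed cytotoxicity read-out for the CAR antagonist screen: double-stable HepG2-CYP2B6-hCAR cells co-treated with 50 nM CITCO (final) and compound over 15 concentrations, incubated 23 hr, then assessed by CellTiter-Fluor fluorescence.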

[10] = biological target: Nuclear receptor subfamily 1 group I member 3 (Homo sapiens) (UniProt Q14994); assay: qHTS assay to identify small molecule antagonists of the constitutive androstane receptor (CAR) signaling pathway (AID 1224838); note: nearly all actives have a fitted effect of over 40% in size; note: potency is the fitted concentration of half-maximal effect
Outline: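 Compounds were titrated across 15 concentrations onto HepG2 cells double-stably expressing hCAR and a CYP2B6-2.2kb reporter, together with 50 nM CITCO (final). After 24 h at 37 C, luciferase activity was measured by luminescence.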

[11] = biological target: Nuclear receptor subfamily 1 group I member 3 (Homo sapiens) (UniProt Q14994); assay: qHTS assay to identify small molecule agonists of the constitutive androstane receptor (CAR) signaling pathway (AID 1224839);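 note: HepG2 cells stably carrying human CAR and a CYP2B6 luciferase reporter; series mostly up to about 92 µM; nearly all actives have a fitted effect of over 15% in size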
Outline: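 Stable hCAR/CYP2B6-2.2kb HepG2 line in DMEM with 10% FBS; compounds (15 concentrations) and 0.75 uM PK11195 final, 24 h at 37 C/5% CO2, then ONE-Glo luminescence after 30 min.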

[12] = qHTS assay to identify small molecule antagonists of the estrogen related receptor signaling pathway with the pleiotropic PPARgamma coactivator (PGC) from Tox21 10K library - cell viability counter screen (AID 1224840; active = well fitted cell-killing curve with a large enough effect in the repeat runs, not every such curve was filed as active; note: nearly all actives have a fitted effect of over 40% in size)
Outline: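 Step one, plate 2,000 PGC/ERR cells per well; step two, incubate 6 h at 37 C/5% CO2; step three, pin-transfer compounds; step four, incubate 17.5 h; step five, add CellTiter-Fluor and read fluorescence after 30 min.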

[13] = qHTS assay to identify small molecule antagonists of the estrogen related receptor signaling pathway with the pleiotropic PPARgamma coactivator (PGC) from Tox21 10K library (AID 1224841; call rule not given here; note: series mostly up to about 92 µM; actives are mostly falling curves and most rising ones were filed inactive; nearly all actives have a fitted effect of over 50% in size)
Outline: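 Antagonism in this quantitative HTS is taken from loss of luciferase signal in PGC/ERR cells. Cells (2,000/well) are treated with compounds in DMSO after a 6 h settling period and read by One-Glo luminescence after 18 h.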

[14] = qHTS assay to identify small molecule agonists of the estrogen related receptor signaling pathway with the pleiotropic PPARgamma coactivator (PGC) from Tox21 10K library (AID 1224842); note: nearly all actives have a fitted effect of over 15% in size
Outline: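 PGC/ERR reporter cells (NTP line) were seeded 2,000 per well, rested 6 h at 37 C/5% CO2, then pin-dosed with compounds in DMSO for 18 h at 37 C; luciferase read by One-Glo luminescence after 30 min at room temperature.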

[15] = biological target: Thyrotropin receptor (Homo sapiens) (UniProt P16473); assay: qHTS assay to identify small molecule agonists of the thyroid stimulating hormone receptor (TSHR) signaling pathway (AID 1224843; calls by dose curve; note: nearly all actives have a fitted effect of over 45% in size; note: potency is the fitted concentration of half-maximal effect)
Outline: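 TSHR-expressing HEK293 cells (800 per well) were exposed to compounds for 30 min at room temperature. cAMP was then detected by HTRF competition with cAMP-d2 and anti-cAMP cryptate, read after 1 h at room temperature. Fifteen concentrations, triplicate.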

[16] = qHTS assay to identify small molecule antagonists of the estrogen related receptor (ERR) signaling pathway - cell viability counter screen (AID 1224818);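 note: series mostly up to about 46 µM; viability measured after 17.5 h of compound exposure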
Outline: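 Cells carrying the ERR pathway reporter were seeded and incubated for 6 hours before compound addition. After a 17.5-hour exposure at 37 C, live-cell protease activity was measured by CellTiter-Fluor fluorescence following 30 minutes of incubation.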

[17] = qHTS assay to identify small molecule antagonists of the estrogen related receptor signaling pathway with the pleiotropic PPARgamma coactivator (PGC) cell viability counter screen (AID 1224822;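 note: series mostly up to about 46 µM; viability read after 17.5 h compound exposure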)
Outline: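 Seed PGC/ERR cells (2,000/well); incubate 6 h at 37 C/5% CO2; pin-transfer compounds in DMSO; incubate 17.5 h at 37 C; add CellTiter-Fluor; after 30 min read fluorescence.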

[18] = qHTS assay to identify small molecule agonists of the estrogen related receptor (ERR) signaling pathway (AID 1224820)
Outline: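 Quantitative HTS of the LOPAC library used NTP ERR reporter cells treated 18 h at 37 C. Signal is luminescence after One-Glo addition and a 30 min room-temperature incubation.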

[19] = system: estrogen-related receptor alpha (ERRalpha) with PGC-1alpha coactivator, human; assay: qHTS assay to identify small molecule antagonists of the estrogen related receptor signaling pathway with the pleiotropic PPARgamma coactivator (PGC) (AID 1224821; calls by dose curve;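 note: series mostly up to about 46 µM; lower luminescence signal means antagonism of PGC/ERR signalling; nearly all actives have a fitted effect of over 50% in size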)
Outline: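 Quantitative HTS for antagonism: PGC/ERR cells received compounds after 6 h attachment and were incubated 18 h at 37 C, with luminescence (One-Glo) as the endpoint.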

[20] = qHTS assay to identify small molecule agonists of the estrogen related receptor signaling pathway with the pleiotropic PPARgamma coactivator (PGC) (AID 1224823)
Outline: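 Cell-based luciferase assay in the NTP-supplied PGC/ERR line, 2,000 cells/well; 18 h compound exposure at 37 C, luminescence after One-Glo.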
% is set by controls: 0 for no effect and ±100 for the full control effect.

Chain of Nuclear receptor subfamily 1 group I member 3 (Homo sapiens) (Q14994 whole entry, looked up): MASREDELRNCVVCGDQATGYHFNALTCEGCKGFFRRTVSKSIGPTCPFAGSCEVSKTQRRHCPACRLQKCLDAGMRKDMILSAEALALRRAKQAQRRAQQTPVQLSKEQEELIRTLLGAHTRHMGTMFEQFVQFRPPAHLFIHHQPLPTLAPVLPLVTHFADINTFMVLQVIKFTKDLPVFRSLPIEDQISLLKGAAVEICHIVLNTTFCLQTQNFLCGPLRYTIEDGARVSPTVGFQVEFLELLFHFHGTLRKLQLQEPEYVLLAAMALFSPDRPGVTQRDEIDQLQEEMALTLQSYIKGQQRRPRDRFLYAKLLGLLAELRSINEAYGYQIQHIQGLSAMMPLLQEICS
Chain of Thyrotropin receptor (Homo sapiens) (P16473 whole entry, looked up): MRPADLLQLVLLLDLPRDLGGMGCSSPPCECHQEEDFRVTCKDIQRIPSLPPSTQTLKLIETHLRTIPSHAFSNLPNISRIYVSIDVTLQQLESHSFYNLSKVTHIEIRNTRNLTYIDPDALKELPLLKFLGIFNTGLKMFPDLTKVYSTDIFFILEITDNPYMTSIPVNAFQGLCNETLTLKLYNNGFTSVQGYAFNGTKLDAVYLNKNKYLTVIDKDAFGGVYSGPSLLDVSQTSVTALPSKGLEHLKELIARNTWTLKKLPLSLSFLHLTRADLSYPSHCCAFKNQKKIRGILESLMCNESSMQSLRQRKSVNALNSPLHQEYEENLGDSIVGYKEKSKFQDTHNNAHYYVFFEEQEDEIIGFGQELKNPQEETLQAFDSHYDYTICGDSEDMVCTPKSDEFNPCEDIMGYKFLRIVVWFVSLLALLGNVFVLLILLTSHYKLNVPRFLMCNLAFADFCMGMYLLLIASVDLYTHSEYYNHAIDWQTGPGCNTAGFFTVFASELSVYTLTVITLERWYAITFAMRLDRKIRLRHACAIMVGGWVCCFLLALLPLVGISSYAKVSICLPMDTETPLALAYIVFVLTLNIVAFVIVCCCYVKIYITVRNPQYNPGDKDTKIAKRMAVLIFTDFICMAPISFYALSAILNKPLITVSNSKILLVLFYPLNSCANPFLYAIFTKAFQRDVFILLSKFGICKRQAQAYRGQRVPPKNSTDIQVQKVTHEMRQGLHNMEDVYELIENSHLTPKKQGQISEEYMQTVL
Chain of Luciferin 4-monooxygenase (Photinus pyralis) (P08659 whole entry, looked up): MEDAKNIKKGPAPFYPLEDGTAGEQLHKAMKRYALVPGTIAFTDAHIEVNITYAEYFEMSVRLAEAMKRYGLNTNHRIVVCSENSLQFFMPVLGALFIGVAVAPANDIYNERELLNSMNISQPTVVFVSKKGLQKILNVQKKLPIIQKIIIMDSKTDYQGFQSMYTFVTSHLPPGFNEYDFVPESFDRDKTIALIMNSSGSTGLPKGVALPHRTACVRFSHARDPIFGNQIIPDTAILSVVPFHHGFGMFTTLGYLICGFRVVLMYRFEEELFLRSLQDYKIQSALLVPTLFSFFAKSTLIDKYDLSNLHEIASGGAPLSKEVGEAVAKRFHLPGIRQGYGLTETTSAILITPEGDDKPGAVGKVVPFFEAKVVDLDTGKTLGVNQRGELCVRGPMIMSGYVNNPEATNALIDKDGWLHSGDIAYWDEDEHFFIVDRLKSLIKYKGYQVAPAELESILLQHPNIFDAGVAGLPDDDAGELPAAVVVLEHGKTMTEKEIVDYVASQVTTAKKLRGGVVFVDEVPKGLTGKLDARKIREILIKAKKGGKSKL
Chain of Retinoic acid receptor RXR-alpha (Homo sapiens) (P19793 whole entry, looked up): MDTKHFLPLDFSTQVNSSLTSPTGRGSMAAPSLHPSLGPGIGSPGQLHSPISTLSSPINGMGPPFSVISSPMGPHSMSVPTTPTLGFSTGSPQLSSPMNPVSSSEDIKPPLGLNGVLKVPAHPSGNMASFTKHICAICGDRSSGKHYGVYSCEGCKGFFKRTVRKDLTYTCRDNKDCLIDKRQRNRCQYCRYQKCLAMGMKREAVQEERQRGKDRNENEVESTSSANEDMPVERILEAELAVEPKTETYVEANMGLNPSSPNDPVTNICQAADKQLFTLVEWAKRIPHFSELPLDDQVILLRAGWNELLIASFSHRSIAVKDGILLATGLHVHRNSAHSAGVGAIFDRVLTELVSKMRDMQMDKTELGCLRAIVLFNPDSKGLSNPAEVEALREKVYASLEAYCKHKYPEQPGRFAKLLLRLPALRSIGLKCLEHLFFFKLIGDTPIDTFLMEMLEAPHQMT

CCOC(=O)c1ccc(C)cc1
inactive: Potency [1] | Potency [2] | outcome [3] | Potency [4] | Potency [5] | Potency [6] | Potency [7] | Potency [8] | Potency [9] | Potency [10] | Potency [11] | Potency [12] | Potency [13] | outcome [14]

c1ccc(CC2=NCCN2)cc1
inactive: Potency [1] | Potency [2] | outcome [3] | Potency [4] | Potency [5] | Potency [6] | Potency [7] | Potency [8] | Potency [9] | Potency [10] | Potency [11] | Potency [12] | Potency [13] | outcome [14] | Potency [15]

Nc1ccc(S(=O)(=O)Nc2ccnn2-c2ccccc2)cc1
inactive: Potency [1] | Potency [2] | activity change, negative = cytotoxicity [3] 2.06% [at 19 µM] | activity, negative = inhibition [4] -19.4% [at 19 µM] | Potency [5] | outcome [16] | outcome [17] | viability change, negative = cytotoxic [6] -1.42% [at 19 µM] | viability change, negative = cytotoxic [8] 4.16% [at 19 µM] | activity change, negative = cytotoxicity [9] 3.82% [at 19 µM] | activity, negative = inhibition [10] 0.346% [at 19 µM] | activation [11] -2.19% [at 19 µM] | viability change, negative = cytotoxic [12] 2.18% [at 19 µM] | Potency [15]

CCn1ccnc1CC1COc2ccccc2O1 (configuration not stated)
inactive: Potency [1] | Potency [2] | outcome [3] | Potency [4] | Potency [5] | outcome [16] | outcome [18] | outcome [19] | outcome [17] | outcome [20] | Potency [6] | Potency [8] | Potency [9] | Potency [10] | Potency [11] | Potency [12] | Potency [13] | outcome [14] | Potency [15]

CCN(CC)CCNC(=O)c1cc(S(C)(=O)=O)ccc1OC
inactive: Potency [1] | Potency [2] | outcome [3] | Potency [4] | Potency [5] | outcome [16] | outcome [17] | Potency [6] | Potency [7] | Potency [8] | Potency [9] | Potency [12] | Potency [15]

CN(C(=O)c1c(O)c2ccccc2n(C)c1=O)c1ccccc1
inactive: Potency [1] | Potency [2] | outcome [3] | Potency [4] | Potency [5] | Potency [6] | Potency [7] | Potency [8] | Potency [9] | Potency [10] | Potency [11] | Potency [12] | Potency [13] | outcome [14]

OC(CCN1CCCCC1)(c1ccccc1)C1CC2C=CC1C2 (configuration not stated)
inactive: Potency [1] | Potency [2] | outcome [3] | Potency [4] | Potency [5] | outcome [16] | outcome [17] | Potency [6] | Potency [7] | Potency [8] | Potency [9] | Potency [10] | Potency [11] | Potency [12]

O=C1OC(=O)C2CCCCC12 (configuration not stated)
inactive: Potency [1] | Potency [2] | outcome [3] | Potency [4] | Potency [5] | Potency [6] | Potency [7] | Potency [8] | Potency [9] | Potency [10] | Potency [11] | Potency [12] | Potency [13] | outcome [14]

CC(C(=O)O)c1ccc(CC2CCCC2=O)cc1 (configuration not stated)
inactive: Potency [1] | Potency [2] | outcome [3] | Potency [4] | Potency [5] | outcome [16] | outcome [17] | Potency [6] | Potency [7] | Potency [8] | Potency [9] | Potency [10] | Potency [11] | Potency [12] | Potency [15]

COC(=O)C1=C(C)NC(C)=C(C(=O)OC)C1c1ccccc1[N+](=O)[O-]
27.6 µM (active) and inactive: Potency [2]
24.4 µM (active) and inactive: Potency [5]
inactive: Potency [1] | outcome [3] | Potency [4] | outcome [16] | outcome [18] | outcome [19] | outcome [17] | outcome [20] | Potency [8] | Potency [9] | Potency [12] | Potency [13] | outcome [14]
54.5 µM (active) and inactive: Potency [6] | Potency [15]
40 µM (active) and inactive: Potency [7]

CC(C[N+](C)(C)C)OC(N)=O (configuration not stated)
inactive: Potency [1] | Potency [2] | outcome [3] | Potency [4] | Potency [5] | outcome [16] | outcome [18] | outcome [19] | outcome [17] | outcome [20] | Potency [6] | Potency [7] | Potency [8] | Potency [9] | Potency [10] | Potency [11] | Potency [12] | Potency [13] | outcome [14]

CCN1CCC[C@H]1CNC(=O)c1c(O)c(Cl)cc(Cl)c1OC
inactive: Potency [1] | Potency [2] | outcome [3] | Potency [4] | Potency [5] | outcome [16] | outcome [17] | Potency [6] | Potency [7] | Potency [8] | Potency [9] | Potency [10] | Potency [11] | Potency [12] | Potency [15]

C[N+](C)(C)CCCCCC[N+](C)(C)C
inactive: Potency [2] | outcome [3] | Potency [5] | outcome [16] | outcome [17] | Potency [6] | Potency [7] | Potency [8] | Potency [9] | Potency [11] | Potency [12]
inactive and 16.8 µM (active): Potency [4]
inactive and 10.7 µM (active): Potency [1]
inactive and 26.6 µM (active): Potency [10]

CCN(CC)CCOCCOC(=O)C1(c2ccccc2)CCCC1
inactive: Potency [1] | Potency [2] | outcome [3] | Potency [4] | Potency [5] | outcome [16] | Potency [6] | Potency [7] | Potency [8] | Potency [10] | Potency [11] | Potency [12] | Potency [15]

CC(=O)OCC(=O)[C@@]1(O)CC[C@H]2[C@@H]3CCC4=CC(=O)CC[C@]4(C)[C@H]3C(=O)C[C@@]21C
inactive: Potency [1] | Potency [2] | outcome [3] | Potency [4] | Potency [5] | outcome [16] | outcome [17] | Potency [6] | Potency [7] | Potency [8] | Potency [9] | Potency [12]

N=C(N)c1ccccc1
inactive: Potency [1] | Potency [2] | outcome [3] | Potency [4] | Potency [5] | outcome [16] | outcome [17] | Potency [6] | Potency [7] | Potency [8] | Potency [9] | Potency [10] | Potency [11] | Potency [12] | Potency [15]

O=C1CCCC(=O)C1
inactive: Potency [1] | Potency [2] | outcome [3] | Potency [4] | Potency [5] | Potency [6] | Potency [7] | Potency [8] | Potency [9] | Potency [10] | Potency [11] | Potency [12] | Potency [13] | outcome [14]
